The record followed here is PubChem BioAssay (NCI).

Compounds without any hit were thinned out: in the full panel of roughly 83,000, 20% have a hit.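 Treatment: one concentration, 48 hours, 96-well format. Scoring: percent growth, with anything below 10 considered active.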 Values without a mark were called inactive. Calls of active or inactive are those of the source.

This assay has as its system RPMI-8226 leukemia. Briefly: NCI-60 one-dose screen, 48 h (100 = growth as untreated, 0 = no growth, -100 = all killed). Particulars: 10 µM unless noted.
Regarding `N#C/C(C(=O)c1ccccc1)=C1/C(=O)Nc2ccc(F)cc21`, the growth was 104%.

`C=C(C)[C@@H]1CC[C@]2(C(=O)NCCCN)CC[C@]3(C)[C@H](CC[C@@H]4[C@@]5(C)CC[C@H](O)C(C)(C)[C@@H]5CC[C@]43C)[C@@H]12`: the growth was -6.66% [100 µM] (active).

As for `O=C1/C(=C\c2cn(CC(O)CN3CCCCC3)c3ccccc23)c2ccccc2N1c1c(Cl)cccc1Cl` (stereo not drawn), the growth was -25.7% (active).

Turning to `COc1ccc(OC)c([N+](=O)[O-])c1C(=O)CNC(C)=O`, the growth is 93.4%.

`Nc1cccc2c1C(=O)c1cccc(NC(=O)c3ccccc3)c1C2=O`: the growth is 15.2%.

As for `CCNc1cc2c(cc1Br)-c1ccccc1C2=O`, the growth is 100%.

With `CCOc1cccc2c(NC(C)CCCN(CC)CC)c(C)cnc12` (stereo not drawn), the growth was 107%.

Consider `COc1cc(/C=C/C(=O)/C=C/c2ccc(-n3ccnc3C)cc2)ccc1O`, for which the growth is -23.5% (active).

Regarding `COc1cc(-c2nc(SCCC(C)C)nc(Nc3ccccc3)c2C#N)cc(OC)c1OC`, the growth is 92.2%.

For the compound `CN(C)C(=S)Sc1ccc([N+](=O)[O-])cc1[N+](=O)[O-]`, the growth is 27.7%.

Regarding `Nc1ccc(Cl)c([N+](=O)[O-])c1`, the growth was 97.8%.

Consider `CCCCCCCCCCCCNC(=S)N/N=C/c1ccccc1O`, for which the growth is 55.4%.

As for `CC1(C)CC[C@]2(C(=O)OC(=O)[C@]34CCC(C)(C)C[C@@H]3C3=CC[C@@H]5[C@@]6(C)CCC(=O)C(C)(C)[C@@H]6CC[C@@]5(C)[C@]3(C)CC4)CC[C@]3(C)C(=CC[C@@H]4[C@@]5(C)CCC(=O)C(C)(C)[C@@H]5CC[C@]43C)[C@H]2C1`, the growth is 61% [100 µM].

As to `COc1cccc(-c2[nH]c(=S)ncc2C(=O)c2ccccc2)c1`, the growth was 113%.

Regarding `O=C(N=c1n(-c2ccccc2)nc2n1CCN2C1=NCCN1C(=O)c1ccc(Cl)cc1)c1ccc(Cl)cc1`, the growth was 73.2%.

Take `COc1cc2c(=O)[nH]c3cc([N+](=O)[O-])ccc3c2cc1[N+](=O)[O-]`: the growth was 57.2%.

Turning to `NC(=O)CC1C=CCC1` (stereo not drawn), the growth is 96.5%.

With `O=C(Nc1cccc2ccccc12)c1cc2ccccc2cc1O`, the growth is 15.1%.

Turning to `Cc1ccc(N)c(O)c1`, the growth was 61.9%.

For `CCOC(=O)CCC[P+](c1ccccc1)(c1ccccc1)c1ccccc1`, the growth was 41.9%.

Regarding `CCN(CC)c1cc(N)c(Cc2c(N)cc(N(CC)CC)cc2Cl)c(Cl)c1`, the growth is 3.27% (active).

Consider `CSc1nc(N)c(N=Nc2ccc(S(=O)(=O)Nc3nnc(C)s3)cc2)c(=O)[nH]1`, for which the growth is 132%.

`CC1(C)C(=O)/C(=C\c2cccnc2)C[C@]2(C)[C@H]3CC[C@@H]4[C@H]5[C@H](C(=O)/C=C/c6cccnc6)CC[C@]5(C(=O)O)CC[C@@]4(C)[C@]3(C)CC[C@@H]12`: the growth is -27% [100 µM] (active).

In the case of `N#CCCc1c[nH]c2ccccc12`, the growth was 92.7%.

Take `C[C@@H]1C[C@H]2C(=O)O[C@@H](C)[C@H](NC(=O)[C@H](Cc3cc(F)cc(F)c3)NC(=O)Nc3ccc(C4CC4)cc3F)C(=O)N3CCC[C@H]3C(=O)N3CCCC[C@H]3C(=O)N[C@@H](C)C(=O)N2C1`: the growth was 14%.

For `CCN(CC)CCCC(C)Nc1c2ccc(C)cc2nc2ccc(OC)cc12` (stereo not drawn), the growth is 1.21% (active).

For `C#CCNC(=O)CC[C@]1(C)[C@H]2CC[C@@H]3[C@@H]([C@@](C)(O)CCC=C(C)C)CC[C@@]3(C)[C@]2(C)CC[C@H]1C(=C)C`, the growth is -7.33% [100 µM] (active).

With `CC1(C)CC[C@]2(C(=O)O)CC[C@]3(C)C(=CC[C@@H]4[C@@]5(C)C/C(=C/c6ccco6)C(=O)C(C)(C)[C@@H]5CC[C@]43C)[C@@H]2C1`, the growth was 0.316% [100 µM] (active).

As for `C=C(C)[C@@H]1CC[C@]2(C(=O)O)CC[C@]3(C)[C@H](CC[C@@H]4[C@@]5(C)C/C(=C/c6ccco6)C(=O)C(C)(C)[C@@H]5CC[C@]43C)[C@@H]12`, the growth was 2.97% [100 µM] (active).

Turning to `C[n+]1cccc(NC(=O)c2ccc3ccc4ccc(C(=O)Nc5ccc[n+](C)c5)nc4c3n2)c1`, the growth was 61.5%.

For `Cc1ccc(S(=O)(=O)N/N=C2\CC3CCC2(C)C3(C)C)cc1` (stereo not drawn), the growth is 97.4%.

With `CCOC(=O)c1nn(C2CCCCO2)c2ccc(NC(=O)Cn3nnc4ccccc43)cc12` (stereo not drawn), the growth was 107%.

Regarding `Cn1cc(-c2nnc(-c3cn(C)c4ncc(Br)cc34)o2)c2ccccc21`, the growth is 88.5%.
